HPGD inh – HPGD (human) dehydrogenase inhibition | purified HPGD, NADH fluorescence kinetic, PGE2 substrate | Potency, µM, without a hit: top-dose activity change, negative = inhibition, most hits filed as inhibitors | 4.3% of 150,000 active | AID 894; note: % is set by controls: 0 for no effect and ±100 for the full control effect
Target sequence (P15428 whole entry, looked up): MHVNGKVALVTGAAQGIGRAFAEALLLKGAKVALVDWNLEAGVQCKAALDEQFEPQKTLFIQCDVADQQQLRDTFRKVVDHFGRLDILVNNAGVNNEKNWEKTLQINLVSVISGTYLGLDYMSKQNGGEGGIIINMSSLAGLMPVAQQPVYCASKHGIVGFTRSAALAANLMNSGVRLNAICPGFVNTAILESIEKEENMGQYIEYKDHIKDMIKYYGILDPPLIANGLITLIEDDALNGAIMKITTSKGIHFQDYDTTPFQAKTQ
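20 nM HPGD preincubated 15 min at room temperature with compound in 50 mM Tris-HCl pH 8, 0.01% Tween 20. Started with 1 mM NAD+ and 30 uM prostaglandin E2; NADH fluorescence (360/450 nm) read 5 times over 30-s intervals, last minus first.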
HTT cytoprotect – protects HTT-Q103 PC12 cells, measured by ATP | PC12 HTT-Q103 induced, cytoprotection, ATP luminescence, 40 h | Potency, µM (series often up to 56.4 µM), for inactives: cytoprotection (ATP increase), actives largely listed as activators | 0.14% of 230,000 active; active = well fitted curve in the direction sought with a large enough effect; inconclusive = small, poorly fitted or top-dose-only effect, or another doubt; inactive = no such curve, though single readings can be large; an effect the other way counts as inactive or inconclusive; note: % of control where 0% means no effect; nearly all actives have a fitted effect of over 45% in size
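PC12 cells stably carrying ecdysone-inducible Htt exon 1 (Q103)–GFP were induced with 100 nM tebufenozide (final) alongside library compounds in a dose series. Cytoprotection was scored as retained ATP by ATPlite luminescence.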
HTT aggregate – reduces HttQ103-GFP aggregates in PC12 cells. PC12 HttQ103-GFP aggregates, Acumen cytometry, 40 h. Potency, µM (series often up to 46.1 µM), inactives show top-dose activity change, negative = inhibition, hits mostly inhibitors. 1.1% of 220,000 active. AID 1688; active = well fitted curve in the direction sought with a large enough effect; inconclusive = small, poorly fitted or top-dose-only effect, or another doubt; inactive = no such curve, though single readings can be large; an effect the other way counts as inactive or inconclusive; note: % is set by controls: 0 for no effect and ±100 for the full control effect; nearly all actives have a fitted effect of over 60% in size
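Inducible Q103 Huntingtin exon 1–GFP PC12 line, 1500 cells/well in phenol red free DMEM with 5% equine and 5% calf serum. Tebufenozide 100 nM induced expression; compounds titrated; aggregates quantified by cytometry.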
Lamin A splicing – modulators of lamin A splicing; 0.01% of 200,000 active; Potency, µM (highest dose often 46.1 µM), for inactives: at the top dose ratio change, negative = inhibition, hits mostly inhibitors; HeLa LMNA splicing GFP/RFP minigene ratio, 48 h; active = well fitted inhibition curve with a large enough effect in the signal ratio, with a control signal flat, not every such curve was filed as active; inconclusive = small, poorly fitted or top-dose-only effect, or effect the other way, or a change in a side signal; the % refers to the signal ratio; note: % is set by controls: 0 for no effect and ±100 for the full control effect
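S3 HeLa cells stably expressing lamin A-EGFP splicing minigene plus DsRed2, 600 cells/well, 48 h compound exposure at 37C. Laser-scanning cytometry; analysed as GFP (500-530 nm)/RFP (575-640 nm) total intensity ratio; 0.5% DMSO vehicle.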
JMJD2E inh – JMJD2E (human) inhibition | B2RXH2 | JMJD2E catalytic domain, FDH-coupled NADH fluorescence (FDH is formaldehyde dehydrogenase) | Potency, µM (highest dose often 57.1 µM), inactives show top-dose activity change, negative = inhibition, actives largely listed as inhibitors | 1.6% of 230,000 active | AID 2147;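 note: 0% = wells with enzyme and -100% = buffer wells without enzyme; nearly all actives have a fitted effect of over 50% in size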
Target sequence (B2RXH2 1-337 limits assumed): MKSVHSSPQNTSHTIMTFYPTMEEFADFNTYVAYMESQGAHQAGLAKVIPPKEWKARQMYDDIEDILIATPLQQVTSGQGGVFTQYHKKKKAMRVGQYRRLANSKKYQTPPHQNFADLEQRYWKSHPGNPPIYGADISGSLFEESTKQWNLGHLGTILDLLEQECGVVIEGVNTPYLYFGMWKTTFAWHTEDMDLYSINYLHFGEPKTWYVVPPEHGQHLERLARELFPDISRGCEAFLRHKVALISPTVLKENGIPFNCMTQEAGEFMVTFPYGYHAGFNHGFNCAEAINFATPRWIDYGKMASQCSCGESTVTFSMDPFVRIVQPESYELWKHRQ
ALDH1A1 block – blocks purified human ALDH1A1 activity | P00352 | Purified ALDH1A1, NADH fluorescence, propionaldehyde substrate | Potency, µM (highest dose often 75.3 µM), for inactives: top-dose activity, negative = inhibition, usual class: inhibitors | 7.3% of 220,000 active;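 note: plate controls were no enzyme wells and a reference inhibitor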
* = called active by the depositor; [ ] = remark or other dose. Most compounds without a hit are left out; they make up all but 9.2% or so of the library. Unless noted, calls come from the whole dose curve; as a rule, active = well fitted inhibition curve with a large enough effect (not every such curve was filed as active); inconclusive = small, poorly fitted or top-dose-only effect, or another doubt; inactive = no such curve, though single readings can be large or run the other way. Potency is the fitted concentration of half-maximal effect.

CCCCN(C)S(=O)(=O)c1ccc(C(=O)Nc2ccc(-c3nc4ccc(C)cc4s3)cc2)cc1 was read as Lamin A splicing 8%[46 µM].
`O=[N+]([O-])c1ccc2c(c1)nc1n2CCCCC1` gave HTT cytoprotect -14%, HTT aggregate 1%, Lamin A splicing -4%[46 µM], JMJD2E inh 14% and ALDH1A1 block 0%.
For O=C(NC(=S)Nc1ccc(S(=O)(=O)N2CCCCC2)cc1)c1ccccc1 the results were HPGD inh -16%, HTT cytoprotect -13%, HTT aggregate -4%, Lamin A splicing 0%, JMJD2E inh 4% and ALDH1A1 block 9.5µM*.
O=C(CC1CCCCC1)NCc1cn2ccsc2n1 was read as HPGD inh 22µM*, HTT cytoprotect 4%, HTT aggregate 1%, Lamin A splicing 7%, JMJD2E inh 10% and ALDH1A1 block 10%.
For O=C(O)CC(CC(=O)O)C(=O)O the results were HPGD inh -4%, HTT cytoprotect -15%[10 µM] and ALDH1A1 block 5%[13.5 µM].
`O=C(c1ccccc1)N1CCN(c2ccc([N+](=O)[O-])c(N3CCOCC3)c2)CC1` gave HPGD inh -9%, HTT cytoprotect 2%[10 µM], HTT aggregate 7%, Lamin A splicing -6%, JMJD2E inh 6% and ALDH1A1 block 0.89µM*.
Cc1nn(-c2ccccn2)c(C)c1Oc1ccccc1O was read as HPGD inh 14µM*, HTT cytoprotect -9%, HTT aggregate 8%, Lamin A splicing 4%, JMJD2E inh 4% and ALDH1A1 block -8%.
Screening COc1cccc2cc(-c3ccnc(=S)[nH]3)oc12 returned HTT cytoprotect -21%, HTT aggregate -14%, JMJD2E inh -6% and ALDH1A1 block inconclusive.
Screening CCOC(=O)c1c(N)sc(-c2ccccc2)c1C returned HPGD inh inconclusive, HTT cytoprotect -20%[10 µM], HTT aggregate -15%, Lamin A splicing -2%, JMJD2E inh -1% and ALDH1A1 block inconclusive.
For CC(C)CNC(=O)c1ccc(Cl)c(Cl)c1 the results were HPGD inh 22µM*, HTT cytoprotect -13%, HTT aggregate -6%, Lamin A splicing -2%, JMJD2E inh 4% and ALDH1A1 block 11%.
For CC(=O)CSc1nnc(-c2ccncc2)n1C the results were HPGD inh -6%, HTT cytoprotect 2%, HTT aggregate 2%, Lamin A splicing 9%, JMJD2E inh 0% and ALDH1A1 block -7%.
For O=C(Nc1cccc(C(=O)Nc2ccc(S(=O)(=O)O)c3cc(S(=O)(=O)O)cc(S(=O)(=O)O)c23)c1)Nc1cccc(C(=O)Nc2ccc(S(=O)(=O)O)c3cc(S(=O)(=O)O)cc(S(=O)(=O)O)c23)c1 the results were HPGD inh -19%, HTT cytoprotect -62%, Lamin A splicing -39%, JMJD2E inh 7% and ALDH1A1 block inconclusive.
Screening CCOCCc1nnc(NC(=O)Cc2c(F)cccc2Cl)s1 returned HTT cytoprotect 16%, HTT aggregate inconclusive, Lamin A splicing 12%[46 µM], JMJD2E inh -4% and ALDH1A1 block 0%.
Screening O=S(=O)(N/N=C/c1c(F)cccc1Cl)c1ccccc1 returned HPGD inh -8%, HTT cytoprotect -12%, HTT aggregate inconclusive, Lamin A splicing -2%, JMJD2E inh -1% and ALDH1A1 block 6.3µM*.
`CCOc1ccc(N2C(=O)Nc3ccccc3C2(O)C(=O)NCc2ccc(OC)cc2)cc1` (stereo not given) gave HTT cytoprotect 16%[10 µM], HTT aggregate 0.71µM*, Lamin A splicing -2%[9.22 µM], JMJD2E inh -6% and ALDH1A1 block inconclusive.
Screening O=C(O)/C(=C\c1cccc([N+](=O)[O-])c1)c1ccc(S(=O)(=O)N2CCCCC2)s1 returned HTT cytoprotect -13%[10 µM], HTT aggregate 8%[9.22 µM], JMJD2E inh 12% and ALDH1A1 block 4µM*.
For Cc1cccc(N2NC(=O)/C(=C/c3ccc(-c4ccc(Cl)c(C(=O)O)c4)o3)C2=O)c1 the results were HTT cytoprotect 21%, HTT aggregate -2%, JMJD2E inh inconclusive and ALDH1A1 block inconclusive.
CCN(C(=O)CSc1nc2ccccc2n1CC(=O)N(C)C1CCCCC1)c1ccccc1 was read as Lamin A splicing 15%[46 µM].
For CC1CCN(c2c(NCC3CCC(C(=O)N4CCCC(C)C4)CC3)c(=O)c2=O)CC1 (stereo not given) the results were HPGD inh 0.63µM*, HTT cytoprotect -14%, HTT aggregate 2%, Lamin A splicing -4%, JMJD2E inh 2% and ALDH1A1 block 7%.
O=C(c1ccc(Cl)cc1)[C@@H]1[C@@H]2C(=O)N(c3ccc(Cl)cc3)C(=O)[C@@H]2C2c3ccccc3C=NN21 (stereo not given in full) was read as HPGD inh -11%, HTT cytoprotect -6%[10 µM], HTT aggregate 27%, Lamin A splicing 0%, JMJD2E inh -6% and ALDH1A1 block inconclusive.
Screening COc1ccccc1CNC(=O)Nc1cccs1 returned HPGD inh 22µM*, HTT cytoprotect -8%, HTT aggregate -4%, Lamin A splicing 7%, JMJD2E inh 3% and ALDH1A1 block inconclusive.
Screening CCOC(=O)c1c(NC(=O)c2cccnc2)sc(C(C)=O)c1C returned HPGD inh 13µM*, HTT cytoprotect 8%[10 µM], HTT aggregate -13%, Lamin A splicing -7%, JMJD2E inh -22% and ALDH1A1 block inconclusive.
CN(C)c1cccc(NC(=O)Cc2ccc(F)cc2)c1 was read as HPGD inh -9%, HTT cytoprotect -13%, HTT aggregate 0%, Lamin A splicing inconclusive, JMJD2E inh 3% and ALDH1A1 block 14µM*.
Screening Cc1ccc(/C=C/C(=O)N2CCN(c3ncccn3)CC2)o1 returned HPGD inh 20µM*, HTT cytoprotect 1%[10 µM], HTT aggregate inconclusive, Lamin A splicing 7%, JMJD2E inh inconclusive and ALDH1A1 block 3.5µM*.
`COc1cc(NC(=O)Nc2ccc3c(c2)OCO3)cc(OC)c1OC` gave HTT cytoprotect 6%, HTT aggregate 11%, JMJD2E inh 4% and ALDH1A1 block 8%.
For CCOc1ccc(N2C(=O)CC(Sc3nccc(C)n3)C2=O)cc1 (stereo not given) the results were HPGD inh -5%, HTT cytoprotect -6%[0.074 µM], HTT aggregate 5%, Lamin A splicing 10%, JMJD2E inh 12% and ALDH1A1 block inconclusive.
`C=CCC(O)(CCN1CCCCC1)c1ccccc1` (stereo not given) gave HPGD inh -17%, HTT cytoprotect 13%, HTT aggregate -10%, Lamin A splicing 11%, JMJD2E inh 1% and ALDH1A1 block -4%.
Screening Cc1nnc(SCC(=O)NC2CCCCC2C)s1 (stereo not given) returned HTT cytoprotect -6%[10 µM], HTT aggregate 3%[9.22 µM], Lamin A splicing -3%[46 µM], JMJD2E inh -16% and ALDH1A1 block 4%.
`CC(C)CCNC(=O)CCCOc1cc(=O)n(C)c2ccccc12` gave HPGD inh 16µM*, HTT cytoprotect -30%, HTT aggregate inconclusive, Lamin A splicing inconclusive, JMJD2E inh -1% and ALDH1A1 block -1%.
`N#Cc1ccc(NC(=S)NC(=O)CCc2ccc(S(=O)(=O)N3CCOCC3)cc2)cc1` gave HTT aggregate 4%, JMJD2E inh -12% and ALDH1A1 block 16µM*.
